Data on 5 compounds can be found in PubChem BioAssay.

The test system of test [1] is PRMT1 (protein arginine N-methyltransferase 1). Description: small molecules binding arginine methyltransferase PRMT1 – biochemical, small-molecule microarray, 635 nm fluorescence, primary screen (AID 1088).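 Note: binding of Prmt1 protein to compounds spotted on small-molecule microarray slides.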 The note with it: higher = more signal.
Test [2] is described as follows: growth effects on S. cerevisiae YJM789 – YJM789 clinical isolate, OD600, 24 h, basal, primary screen (AID 1089).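 Note: growth of clinical yeast isolate S. cerevisiae YJM 789 seeded 1000 cells per well; test concentration not given here.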 The conditions noted are these: higher = more signal, called active from +8 up or from −8 down.
Test [3] in a line: S. pombe growth modifiers, basal conditions – strain 972, OD600, 24 h, no modulator, primary screen (AID 1090).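 Note: basal condition with compound alone and no growth modifier present; test concentration not given here.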 The note with it: S. pombe 972 growth, higher = more signal, called active from +8 up or from −8 down.
The nature of test [4]: budding yeast growth modifiers under rapamycin – strain BY4716, OD600, 96 h, primary screen (AID 1091). Note: test concentration not given here. The note with it: S. cerevisiae BY4716 + rapamycin, higher = more signal, called active from +8 up or from −8 down.
For test [5], the target named is Torsin-1A-interacting protein 2 (Homo sapiens) (UniProt Q8NFQ8). Description: small molecules binding lysate-expressed LULL1 – cell lysate, human LULL1 lysate, 635/667 nm fluorescence, primary screen (AID 1092).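 Note: probe is lysate of COS7 cells overexpressing human LULL1; score merges per-feature 667 nm fluorescence with signal-to-noise.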 The conditions noted are these: small-molecule microarray, hLULL1 lysate binding, 635 nm fluorescence; higher = more signal.
Test [6] in a line: optical density change of DRC41 E. coli – strain DRC41, OD650, 24 h, E. coli filamentation project, primary screen (AID 1093).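 Note: MC1000 strain lacking acrAB efflux and sulA so SOS filamentation is blocked; test concentration not given here.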 The conditions noted are these: E. coli DRC41 growth, higher = more signal, called active from +8 up or from −8 down.
The nature of test [7]: probe aLefty2 binding to arrayed compounds – biochemical, biotinylated probe, 635/667 nm fluorescence, primary screen (AID 1094).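 Note: score merges spot fluorescence near 667 nm with spot signal-to-noise ratio.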 The conditions noted are these: small-molecule microarray, higher = more signal.
For test [8], the system named is Noggin (protein binding on small-molecule microarray). Description: small molecules binding Noggin protein – biochemical, 635/667 nm fluorescence, primary screen (AID 1095).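 Note: score merges 667 nm feature fluorescence with signal to noise over triplicate slides.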 The conditions noted are these: 635 nm fluorescence, higher = more signal.
In test [9] the target is Neurogenic locus notch homolog protein 3 (Homo sapiens) (UniProt Q9UM47). The test is described as follows: small molecules binding NOTCH3 protein – biochemical, 635/667 nm fluorescence, primary screen (AID 1096). The conditions noted are these: small-molecule microarray, 635 nm fluorescence, higher = more signal.
The nature of test [10]: probe aEGFR binding to arrayed compounds – biochemical, biotinylated probe, 635/667 nm fluorescence, primary screen (AID 1097).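 Note: probe is a biotinylated anti-EGFR antibody binding compounds printed on slides; score combines fluorescence near 667 nm and signal to noise of each spot.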 The note with it: small-molecule microarray, higher = more signal.
Test [11] relates to Plasmodium falciparum Sir2 (PF13_0152, Sir2A). The test is described as follows: Plasmodium falciparum Sir2A binding compounds – biochemical, small-molecule microarray, 635 nm fluorescence, primary screen (AID 1098).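 Note: score merges spot fluorescence intensity with its signal-to-noise ratio.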 The conditions noted are these: fluorescence 635 nm, higher = more signal.
Test [12] can be described thus: probe aDKK1 binding to arrayed compounds – biochemical, biotinylated probe, 635/667 nm fluorescence, primary screen (AID 1099).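 Note: score merges 667nm spot fluorescence with signal to noise across triplicate slides; reference of the scale not given here.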 The conditions noted are these: small-molecule microarray, higher = more signal.
The nature of test [13]: probe aCHRDL2 binding to arrayed compounds – biochemical, biotinylated probe, 635/667 nm fluorescence, primary screen (AID 1100). The note with it: small-molecule microarray, higher = more signal.
A short description of test [14]: change in splice reporter luminescence, either direction, cell-based, HEK293, spliceosome inhibition project, primary screen (AID 1101).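 Note: HEK293 cells carrying a splicing-competent luciferase reporter gene; test concentration not given here.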 The conditions noted are these: HEK293 splicing luciferase reporter, 24 h, higher = more signal, called active from +8 up or from −8 down.
Test [15] deals with Fibroblast growth factor 10 (Homo sapiens) (UniProt O15520). Description: compounds binding fibroblast growth factor 10 – biochemical, small-molecule microarray, 635 nm fluorescence, primary screen (AID 1102). The note with it: FGF10 binding, fluorescence 635 nm, higher = more signal.
Test [16] deals with glycogen synthase kinase-3 (GSK3A per assay name; protocol says GSK3B). Description: compounds binding glycogen synthase kinase-3 – biochemical, small-molecule microarray, 635 nm fluorescence, GSK3A, primary screen (AID 1103). Note: the record names both GSK3A and GSK3B. The conditions noted are these: fluorescence 635 nm, higher = more signal.
The target in test [17] is Epidermal growth factor receptor (Homo sapiens) (UniProt P00533). The test is described as follows: compounds binding epidermal growth factor receptor – biochemical, small-molecule microarray, 635 nm fluorescence, primary screen (AID 1104).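 Note: score merges 667 nm emission intensity with spot signal to noise over triplicate slides.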 The note with it: EGFR binding, higher = more signal.
Test [18] concerns the target Follistatin-related protein 3 (Homo sapiens) (UniProt O95633). Description: compounds binding follistatin-related protein 3 – biochemical, small-molecule microarray, 635 nm fluorescence, primary screen (AID 1105).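 Note: score merges emission near 667 nm and signal to noise per printed spot across three slides.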 The note with it: FSTL3 binding, higher = more signal.
In test [19] the target is Dickkopf-related protein 1 (Homo sapiens) (UniProt O94907). The test is described as follows: small molecules binding DKK1 protein – biochemical, small-molecule microarray, 635 nm fluorescence scan, primary screen (AID 1106).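 Note: score merges emission near 667 nm with signal to noise over three replicate slides.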 The conditions noted are these: higher = more signal.
The test system of test [20] is Inhibin beta A chain (activin A). Description: small molecules binding activin A – biochemical, small-molecule microarray, 635 nm fluorescence scan, primary screen (AID 1107).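 Note: mouse activin A protein probed at 4.33 µg/mL on printed slides; score merges bound-protein fluorescence near 667 nm with spot signal-to-noise.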 The note with it: INHBA, higher = more signal.

Molecules are shown by their SMILES. Calls of active or inactive are those of the source.

Sequence of Fibroblast growth factor 10 (Homo sapiens) (O15520 whole entry, looked up): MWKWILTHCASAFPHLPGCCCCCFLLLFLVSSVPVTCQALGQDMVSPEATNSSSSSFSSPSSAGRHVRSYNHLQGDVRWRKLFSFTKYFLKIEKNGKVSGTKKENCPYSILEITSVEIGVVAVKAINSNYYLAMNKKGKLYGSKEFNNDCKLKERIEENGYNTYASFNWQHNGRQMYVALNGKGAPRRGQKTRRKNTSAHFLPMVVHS
Sequence of Epidermal growth factor receptor (Homo sapiens) (P00533 whole entry, looked up): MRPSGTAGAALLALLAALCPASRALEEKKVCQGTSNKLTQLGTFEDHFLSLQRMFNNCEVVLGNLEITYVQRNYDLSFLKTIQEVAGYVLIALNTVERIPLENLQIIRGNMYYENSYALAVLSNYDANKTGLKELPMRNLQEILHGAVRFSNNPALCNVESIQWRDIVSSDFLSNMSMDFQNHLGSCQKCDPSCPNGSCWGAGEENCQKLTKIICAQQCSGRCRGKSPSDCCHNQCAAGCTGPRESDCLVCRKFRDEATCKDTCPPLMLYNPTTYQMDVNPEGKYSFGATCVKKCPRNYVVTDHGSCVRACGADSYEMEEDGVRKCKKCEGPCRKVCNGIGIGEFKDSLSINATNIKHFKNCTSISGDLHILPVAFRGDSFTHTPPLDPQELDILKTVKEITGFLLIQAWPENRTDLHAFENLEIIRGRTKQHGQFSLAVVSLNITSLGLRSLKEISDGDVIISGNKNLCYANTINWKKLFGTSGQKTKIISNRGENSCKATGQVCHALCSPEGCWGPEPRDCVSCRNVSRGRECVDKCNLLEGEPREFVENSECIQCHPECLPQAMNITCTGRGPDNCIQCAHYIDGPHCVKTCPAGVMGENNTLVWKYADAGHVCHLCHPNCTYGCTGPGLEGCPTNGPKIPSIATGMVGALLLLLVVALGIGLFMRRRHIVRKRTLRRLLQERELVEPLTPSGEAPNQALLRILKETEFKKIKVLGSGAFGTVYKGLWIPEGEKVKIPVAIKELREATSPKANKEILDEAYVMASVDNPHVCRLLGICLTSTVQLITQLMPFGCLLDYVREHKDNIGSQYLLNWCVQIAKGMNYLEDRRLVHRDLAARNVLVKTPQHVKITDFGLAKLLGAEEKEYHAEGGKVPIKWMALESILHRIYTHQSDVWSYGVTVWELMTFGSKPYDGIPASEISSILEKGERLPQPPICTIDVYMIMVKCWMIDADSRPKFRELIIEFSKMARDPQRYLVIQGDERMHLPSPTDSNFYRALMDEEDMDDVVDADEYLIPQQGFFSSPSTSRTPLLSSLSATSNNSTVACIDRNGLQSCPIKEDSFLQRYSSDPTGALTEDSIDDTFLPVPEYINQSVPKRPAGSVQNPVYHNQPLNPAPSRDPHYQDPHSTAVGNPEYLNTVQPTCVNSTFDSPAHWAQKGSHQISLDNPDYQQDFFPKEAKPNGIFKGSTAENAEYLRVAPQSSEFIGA
Sequence of Neurogenic locus notch homolog protein 3 (Homo sapiens) (Q9UM47 whole entry, looked up): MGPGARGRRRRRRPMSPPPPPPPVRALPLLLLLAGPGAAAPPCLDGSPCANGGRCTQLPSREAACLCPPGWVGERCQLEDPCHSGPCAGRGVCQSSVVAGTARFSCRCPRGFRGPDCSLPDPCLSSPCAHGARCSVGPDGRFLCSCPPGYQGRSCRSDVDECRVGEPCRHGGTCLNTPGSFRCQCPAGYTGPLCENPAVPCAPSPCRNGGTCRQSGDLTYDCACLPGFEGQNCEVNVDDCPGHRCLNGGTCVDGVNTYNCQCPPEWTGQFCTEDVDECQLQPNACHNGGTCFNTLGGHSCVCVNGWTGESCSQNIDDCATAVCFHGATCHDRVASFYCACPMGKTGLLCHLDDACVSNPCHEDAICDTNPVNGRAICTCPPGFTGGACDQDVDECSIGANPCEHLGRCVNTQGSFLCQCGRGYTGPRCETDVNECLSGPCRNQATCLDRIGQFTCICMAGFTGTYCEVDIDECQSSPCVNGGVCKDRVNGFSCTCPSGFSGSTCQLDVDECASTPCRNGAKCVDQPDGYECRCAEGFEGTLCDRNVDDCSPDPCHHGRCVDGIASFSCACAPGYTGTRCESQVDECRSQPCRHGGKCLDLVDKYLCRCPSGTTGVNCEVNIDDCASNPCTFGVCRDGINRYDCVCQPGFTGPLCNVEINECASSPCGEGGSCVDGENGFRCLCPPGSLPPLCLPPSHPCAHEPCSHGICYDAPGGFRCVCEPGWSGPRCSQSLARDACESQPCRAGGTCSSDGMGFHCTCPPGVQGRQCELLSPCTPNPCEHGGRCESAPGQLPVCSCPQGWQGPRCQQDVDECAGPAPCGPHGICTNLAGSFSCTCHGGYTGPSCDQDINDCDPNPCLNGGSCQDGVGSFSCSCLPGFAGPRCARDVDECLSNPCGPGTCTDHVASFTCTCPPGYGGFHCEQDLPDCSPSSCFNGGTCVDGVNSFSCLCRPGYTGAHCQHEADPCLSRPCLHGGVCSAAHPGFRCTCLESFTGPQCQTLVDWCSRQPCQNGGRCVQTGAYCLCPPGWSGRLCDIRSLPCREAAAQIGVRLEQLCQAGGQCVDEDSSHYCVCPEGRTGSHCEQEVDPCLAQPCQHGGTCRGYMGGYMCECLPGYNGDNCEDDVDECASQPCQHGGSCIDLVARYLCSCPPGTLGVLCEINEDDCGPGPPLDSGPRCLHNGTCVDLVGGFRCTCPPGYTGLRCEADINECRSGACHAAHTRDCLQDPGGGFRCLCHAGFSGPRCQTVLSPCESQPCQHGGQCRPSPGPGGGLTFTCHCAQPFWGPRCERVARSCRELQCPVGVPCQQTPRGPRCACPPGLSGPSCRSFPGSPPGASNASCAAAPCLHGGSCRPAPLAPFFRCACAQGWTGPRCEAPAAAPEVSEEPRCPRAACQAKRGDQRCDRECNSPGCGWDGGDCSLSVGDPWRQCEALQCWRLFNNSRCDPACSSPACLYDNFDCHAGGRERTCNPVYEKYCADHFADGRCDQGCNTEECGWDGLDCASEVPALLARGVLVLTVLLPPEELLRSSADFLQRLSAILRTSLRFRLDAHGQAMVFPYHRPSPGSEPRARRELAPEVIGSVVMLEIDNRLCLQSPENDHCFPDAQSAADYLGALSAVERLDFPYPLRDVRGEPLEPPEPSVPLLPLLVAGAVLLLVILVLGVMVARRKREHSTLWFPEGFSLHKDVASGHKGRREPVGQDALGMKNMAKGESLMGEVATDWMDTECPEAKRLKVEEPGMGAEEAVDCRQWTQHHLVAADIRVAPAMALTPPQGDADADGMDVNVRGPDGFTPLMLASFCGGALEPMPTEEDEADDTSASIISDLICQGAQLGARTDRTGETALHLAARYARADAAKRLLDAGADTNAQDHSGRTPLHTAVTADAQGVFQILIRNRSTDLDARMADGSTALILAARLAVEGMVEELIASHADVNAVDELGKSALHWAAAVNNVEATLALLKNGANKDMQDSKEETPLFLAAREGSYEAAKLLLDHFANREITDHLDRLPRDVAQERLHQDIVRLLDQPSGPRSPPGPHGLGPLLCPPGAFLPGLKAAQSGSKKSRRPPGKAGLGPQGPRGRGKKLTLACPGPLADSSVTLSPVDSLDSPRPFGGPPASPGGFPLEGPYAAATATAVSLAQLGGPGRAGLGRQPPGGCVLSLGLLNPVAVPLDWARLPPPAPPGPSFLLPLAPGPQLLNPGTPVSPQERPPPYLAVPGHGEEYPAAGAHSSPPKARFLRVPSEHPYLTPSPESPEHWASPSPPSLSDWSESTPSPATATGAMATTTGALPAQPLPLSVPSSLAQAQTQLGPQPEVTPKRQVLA
Sequence of Follistatin-related protein 3 (Homo sapiens) (O95633 whole entry, looked up): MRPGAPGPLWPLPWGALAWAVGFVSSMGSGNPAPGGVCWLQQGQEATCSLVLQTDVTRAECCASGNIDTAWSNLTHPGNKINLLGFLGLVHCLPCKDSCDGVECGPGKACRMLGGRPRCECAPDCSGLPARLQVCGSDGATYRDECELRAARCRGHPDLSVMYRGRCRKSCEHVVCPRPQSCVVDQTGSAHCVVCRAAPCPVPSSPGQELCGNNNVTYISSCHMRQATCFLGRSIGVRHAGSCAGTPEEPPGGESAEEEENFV
Sequence of Dickkopf-related protein 1 (Homo sapiens) (O94907 whole entry, looked up): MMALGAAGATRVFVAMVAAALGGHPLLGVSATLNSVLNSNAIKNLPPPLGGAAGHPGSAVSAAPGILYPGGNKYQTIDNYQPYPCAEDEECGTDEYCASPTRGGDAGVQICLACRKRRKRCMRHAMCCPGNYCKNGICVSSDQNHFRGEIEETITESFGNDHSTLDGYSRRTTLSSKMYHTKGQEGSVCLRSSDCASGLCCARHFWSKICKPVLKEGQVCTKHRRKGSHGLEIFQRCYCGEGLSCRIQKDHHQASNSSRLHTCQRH
Sequence of Torsin-1A-interacting protein 2 (Homo sapiens) (Q8NFQ8 whole entry, looked up): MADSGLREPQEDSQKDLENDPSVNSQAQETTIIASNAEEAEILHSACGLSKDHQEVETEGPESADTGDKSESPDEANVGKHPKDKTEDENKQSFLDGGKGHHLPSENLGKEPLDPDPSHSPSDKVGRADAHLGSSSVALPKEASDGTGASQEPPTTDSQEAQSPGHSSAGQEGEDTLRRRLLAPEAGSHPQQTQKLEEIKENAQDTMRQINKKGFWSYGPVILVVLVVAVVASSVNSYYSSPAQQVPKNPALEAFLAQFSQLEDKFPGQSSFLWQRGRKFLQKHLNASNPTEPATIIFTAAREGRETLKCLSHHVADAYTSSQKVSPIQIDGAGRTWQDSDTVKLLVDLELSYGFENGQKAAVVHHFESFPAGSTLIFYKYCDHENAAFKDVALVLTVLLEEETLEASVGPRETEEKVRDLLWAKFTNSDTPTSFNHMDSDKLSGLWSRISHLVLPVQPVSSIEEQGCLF

With `COC(=O)[C@@H]1CC[C@H](C)[C@@H](c2ccc(C)cc2)N1C(=O)c1ccc(C=NOCC[C@@H]2C=C[C@H](OC(C)=O)[C@@H](COC(C)=O)O2)cc1`, the composite z-score in [1] was 0.903; in test [5], 0.105; in test [7] it was -0.0736; in test [8], 0.647; in [9] it was 0.792; in test [10], -0.0397. For the same compound, the composite z-score in test [11] was 0.35; in test [12], -0.33; in [13] it was -0.684; in test [15], 0.402; in test [16], 0.637; in test [17], 0.49. Also, the composite z-score in test [18] was 0.644; in test [19], 0.948; in test [20], 0.323. In addition, the z-score in test [2] was 1.09 (inactive); in test [3], 1.58 (inactive); in [4], 1.81 (inactive); in test [6] it was 0.411 (inactive); in test [14], 0.566 (inactive).
With `COc1ccc(COC(=O)NN=C2C[C@@H](O)[C@@H](O)[C@@H]3[C@@H]4C(=O)N(Cc5ccccc5)C(=O)[C@@H]4CC[C@H]23)cc1`, the composite z-score in test [1] is 0.413; in test [5], 0.739; in [7], 0.287; in [8], -1.24; in [9] it was -0.0524; in test [10], -0.13. Also, the composite z-score in test [11] is -0.515; in [12], 0.743; in test [13], 1.39; in test [15] it was -0.259; in [16] it was -0.623; in test [17], -0.432. Also, the figures for the composite z-score in test [18], in test [19] and in [20] were -0.22, -1.15 and 0.0152, respectively. Further, the z-score in test [2] was -0.457 (inactive); in [3], -0.619 (inactive); in test [4], -1.17 (inactive); in [6], -0.289 (inactive); in test [14], -0.262 (inactive).
Turning to `CCCCC#C[C@@H]1C=C[C@H](OC(C)=O)[C@@H](COC(C)=O)O1`, the composite z-score in [1] is 0.59; in [5] it was 0.456; in test [7], -0.116; in test [8], 0.216; in [9], 0.848; in test [10] it was 0.0251. In addition, the composite z-score in test [11] was 0.483; in test [12], -0.228; in [13], -0.595; in test [15], 0.46; in test [16], 0.244; in test [17], 0.137. Also, the composite z-score in [18] turned out to be 0.44; in test [19], 0.124; in test [20] it was 0.589. The z-score in test [2] is 0.248 (inactive); in test [3] it was -3.45 (inactive); in [4] it was -1.25 (inactive); in [6], 0.325 (inactive); in [14], 1.07 (inactive).
On to `COC(=O)[C@H](C)NC(=O)CCC1CC(OC(=O)NCc2ccc3c(c2)OCO3)CC2(CCCC(COC(=O)NCC3CCCCC3)O2)O1` (stereo not given in full), for which the composite z-score in [1] is 1.46; in [5], 2.28; in test [7], -0.0576; in [8], 1.1; in [9], 1.1; in test [10], -0.0139. The composite z-score was 0.74 in [11]; -0.21 in [12]; -0.647 in test [13]; 1.29 in [15]; 0.98 in test [16]; 0.621 in test [17]. In addition, the composite z-score in [18] is 1.07; in test [19] it was 0.822; in test [20] it was -0.144. The z-score in [2] was 0.147 (inactive); in [3], 0.803 (inactive); in [4] it was 1.45 (inactive); in test [6], -0.0678 (inactive); in test [14] it was 0.507 (inactive).
Turning to `CC(C)=NOC[C@@H](C)[C@H](OCc1ccccc1)C(C)C`, the composite z-score was -0.465 in test [1]; -0.602 in [5]; -0.127 in test [7]; 1.06 in [8]; -1.12 in test [9]; -0.0656 in test [10]. For the same compound, the composite z-score in [11] is -0.229; in test [12], -0.0423; in [13], 0.631; in test [15] it was -0.822; in [16] it was -1.06; in [17], -0.602. Besides, the composite z-score in [18] was -0.664; in test [19] it was -0.355; in test [20], 0.927. The z-score is 0.682 (inactive) in test [2]; -0.207 (inactive) in [3]; 0.752 (inactive) in test [4]; 0.0184 (inactive) in test [6]; -0.159 (inactive) in [14].
